# Bioassay records as filed in PubChem.
# Hits are enriched below; roughly 12% of the tested compounds scored in any of these assays.
# Sm TGR inh: blocks Schistosoma mansoni thioredoxin glutathione reductase; purified TGR, DTNB reduction, TNB absorbance 405 nm; Potency, µM (doses to about 114 µM), without a hit: at the top dose activity change, negative = inhibition, most hits filed as inhibitors; Q962Y6; hit rate 3% among 360,000; AID 485364; further: on the % scale 0 is the no-effect control and ±100 the full control effect; nearly all actives have a fitted effect of over 60% in size
#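 Kinetic colorimetric format: TGR-catalysed, NADPH-driven DTNB reduction monitored via TNB absorbance. Enzyme dispensed at 20 nM; compound exposure 15 min at room temperature before reaction start.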
# AmpC no deterg: blocks E. coli AmpC beta-lactamase in detergent-free assay; AmpC nitrocefin hydrolysis, absorbance 480 nm, 0.0001% Triton; Potency, µM (top dose mostly 57.1 µM), for inactives: top-dose activity change, negative = inhibition, usual class: inhibitors; hit rate 0.52% among 330,000;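 further: plate controls were no compound for no effect and no enzyme for full effect; nearly all actives have a fitted effect of over 20% in size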
# Target sequence (P00811 whole entry, looked up): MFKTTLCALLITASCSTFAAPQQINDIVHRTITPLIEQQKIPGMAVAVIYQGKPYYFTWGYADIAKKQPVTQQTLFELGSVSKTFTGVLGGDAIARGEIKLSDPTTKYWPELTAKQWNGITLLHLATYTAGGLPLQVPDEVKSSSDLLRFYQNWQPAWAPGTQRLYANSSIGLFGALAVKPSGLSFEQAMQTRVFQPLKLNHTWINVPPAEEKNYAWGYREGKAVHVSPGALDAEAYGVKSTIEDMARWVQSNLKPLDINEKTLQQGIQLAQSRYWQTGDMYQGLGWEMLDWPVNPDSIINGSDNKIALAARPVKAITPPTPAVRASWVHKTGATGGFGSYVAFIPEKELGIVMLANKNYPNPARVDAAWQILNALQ
#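 20 mM phosphate pH 7.0 + 0.01% (detergent screen) or 0.0001% Triton X-100; 5.3 nM AmpC reagent; cpd preinc 15 min RT; nitrocefin (800 uM stock) to start; A480 q20 s × 4 min; Activity was normalised to no-enzyme and no-compound control wells.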
# Pf growth 48h: P. falciparum growth inhibition at 48 hours (one generation); hit rate 5.9% among 310,000; P. falciparum luciferase growth in erythrocytes, 48 h; Potency, µM (doses to about 28.7 µM), for inactives: at the top dose activity change, negative = inhibition, hits mostly inhibitors; further: on the % scale 0 is the no-effect control and ±100 the full control effect
#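 Read-out is firefly luciferase luminescence from an integrated reporter in P. falciparum, so falling signal marks reduced parasite growth. Infected erythrocytes were at 2% hematocrit and 0.1% parasitemia (final) in Albumax-supplemented RPMI 1640.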
# Pf growth 96h: inhibits malaria parasite growth, 96 h; P. falciparum luciferase reporter growth, 96 h; Potency, µM (top dose mostly 28.7 µM), inactives show at the top dose activity change, negative = inhibition, hits mostly inhibitors; hit rate 6.9% among 320,000; AID 504834; further: on the % scale 0 is the no-effect control and ±100 the full control effect
#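 Infected RBCs, 2% Hct / 0.05% parasitemia final; luciferase-reporter P. falciparum; cpd 96 h, 37 C, 5% CO2; luciferase detection reagent; luminescence.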
# SARS PLpro yeast: blocks SARS-CoV papain-like protease in a yeast assay | S. cerevisiae expressing SARS-CoV PLpro, growth rescue | hit rate 0.19% among 330,000 | Potency, µM (highest dose often 32.9 µM), for the others: at the top dose activity, positive = growth rescue, hits mostly activators; calls by dose curve; further: 0% is about no effect; nearly all actives have a fitted effect of over 55% in size
# AmpC inh detg: AmpC beta-lactamase inhibition with detergent present | P00811 | AmpC hydrolysis of nitrocefin, absorbance 480 nm, 0.01% Triton | Potency, µM (titrated, usually from 114 µM), for inactives: top-dose activity change, negative = inhibition, most hits filed as inhibitors | hit rate 0.041% among 370,000;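 further: 0% = no-compound wells and -100% = no-enzyme wells; nearly all actives have a fitted effect of over 25% in size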
#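 AmpC (5.3 nM in the dispensed reagent) in 20 mM phosphate pH 7.0 with 0.01% (detergent screen) or 0.0001% Triton X-100 was preincubated with compounds for 15 min at room temperature. Nitrocefin was then added from an 800 uM solution, and hydrolysis was followed at 480 nm.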
# Numbers without * were called inactive; ? = inconclusive; · = no result shown. Unless noted, the call rests on the fitted dose curve; in most records, active means well fitted curve in the direction sought with a large enough effect; inconclusive means small, poorly fitted or top-dose-only effect, or another doubt; inactive means no such curve, though single readings can be large; an effect the other way counts as inactive or inconclusive. Potency means the concentration at half of the fitted maximal effect.
SMILES,Sm TGR inh,AmpC no deterg,Pf growth 48h,Pf growth 96h,SARS PLpro yeast,AmpC inh detg
S=C(NCC1CCCO1)Nc1ccccc1 (stereo not given),-23%,-7%,43%,43%,0%,6%
NC(=O)CCCn1c(C(=O)c2cc(Cl)c(N)c(Cl)c2)c2ccc([N+](=O)[O-])cc2[n+]1[O-],-14%,4%,?,9.3µM*,1%,-14%
OCC1(Cc2ccccc2)CCCN(Cc2ccc(-c3ccco3)cc2)C1 (stereo not given),35µM*,14%,?,?,1%,-1%
O=C(CN1CCCC1)Nc1ccc([N+](=O)[O-])cc1,13%,-25%,4%,-10%,-2%,0%
CC(C)(C)NC(=O)C(=O)NN=C1CCCCCCCCCCC1,0%,-13%,20%,?,-1%,3%
Cc1c(CC(=O)NCCc2ccccc2F)c(=O)oc2cc(O)c(Cl)cc12,9%,·,·,·,·,18%
O=C(NC1CCCN(Cc2ccc(Cl)cc2)C1)c1c(F)ccc(F)c1F (stereo not given),-4%,-2%,-12%,4.7µM*,?,8%
Cc1ccc(/C(N)=N/OC(=O)c2ccc3c(c2)OCO3)cc1,0%,-24%,?,5.9µM*,-61%,-4%
Cc1c(C(=O)N2CCN(c3ccccn3)CC2)oc2c(F)cccc12,-28%,45%,10µM*,2.3µM*,·,-2%
COc1ccc(Nc2cnn(-c3nc4ccccc4s3)c(=O)c2Cl)cc1,1.3µM*,-12%,73%,?,-76%,-14%
COc1ccccc1C(C)Nc1nc(-c2cccnc2)nc2ccccc12 (stereo not given),0%,-16%,13µM*,?,-70%,-14%
Cc1ccc(S(=O)(=O)N(C)C)cc1NC(=O)CCCNC(=O)c1ccc(Cl)cc1,-3%,36%,?,-8%,15%,1%
C#CCOCCOCCOCCNc1nc(N2CCOCC2)nc(N2CCN(C(=O)[C@H](Cc3cc4ccccc4[nH]3)n3cc([C@@H](N)C(C)CC)nn3)CC2)n1 (stereo not given in full),-21%,202%,?,2.9µM*,-2%,9%
CC(C)[C@H](NC(=O)c1ccccc1F)C(=O)NC1CCCCCCC1,·,-18%,·,·,4%,·
O=C(CSc1nnc(Cc2ccccc2)n1Cc1ccco1)NC12CC3CC(CC(C3)C1)C2,-7%,-4%,?,·,-5%,3%
CC(=O)c1cccc(NC(=O)Cn2ccn3nc(-c4ccccc4)cc3c2=O)c1,-1%,·,·,·,·,2%
COc1cccc(C2C(C#N)=C(N)N(N(C)C)C3=C2C(=O)CCC3)c1 (stereo not given),2%,-5%,0%,-25%,-1%,8%
CC(=O)Nc1ccccc1-c1nc2ccccc2n(CC(=O)c2ccc(C)c(C)c2)c1=O,-17%,·,·,·,·,14%
COc1ccc(-c2cc(C(=O)NNC(=O)c3csc(N4CCOCC4)n3)c3ccccc3n2)cc1OC,-3%,190%,?,13µM*,-2%,-16%
COC(=O)c1c(N2C(=O)Nc3ccccc3N2O)sc2c1CCCC2,-14%,-30%,1%,-1%,11%,-12%
Cn1c(SCC(=O)Nc2cccc(F)c2)nc2c(c1=O)SCC2,2%,-15%,?,2.6µM*,20%,-6%
O=S(=O)(NCc1c(Cl)cccc1Oc1ccccc1)c1ccc(F)cc1,13%,-30%,9.3µM*,?,-4%,-7%
CCOC(=O)C(CC)Sc1ncnc2sc3c(c12)CCCC3 (stereo not given),-4%,·,·,·,·,6%
Cc1cc(Cl)c(S(=O)(=O)N2CCN(c3ccc(F)cc3)CC2)cc1OCC(=O)NC1CCCCC1,0%,0%,·,6.6µM*,-7%,-12%
Cc1ccc(-c2nc(CN(C)C3CCOCC3)c(C)o2)s1,-35%,2%,38%,?,1%,4%
Cc1cc(C(=O)N2CCCC(N3CCN(c4ccccc4C)CC3)C2)nc(C)n1 (stereo not given),-26%,48%,-11%,35%,1%,-20%
Cc1ccc(CN(Cc2cc3cc4c(cc3[nH]c2=O)OCCO4)Cc2nnnn2Cc2ccco2)cc1,11µM*,-16%,·,?,3%,5%
